{"source": "PubChem BioAssay (EPA / NIEHS)", "key": {"[1]": {"target": "human Beta-secretase (BACE), BACE1 (gene 23621) (UniProt P56817)", "sequence (P56817 whole entry, looked up)": "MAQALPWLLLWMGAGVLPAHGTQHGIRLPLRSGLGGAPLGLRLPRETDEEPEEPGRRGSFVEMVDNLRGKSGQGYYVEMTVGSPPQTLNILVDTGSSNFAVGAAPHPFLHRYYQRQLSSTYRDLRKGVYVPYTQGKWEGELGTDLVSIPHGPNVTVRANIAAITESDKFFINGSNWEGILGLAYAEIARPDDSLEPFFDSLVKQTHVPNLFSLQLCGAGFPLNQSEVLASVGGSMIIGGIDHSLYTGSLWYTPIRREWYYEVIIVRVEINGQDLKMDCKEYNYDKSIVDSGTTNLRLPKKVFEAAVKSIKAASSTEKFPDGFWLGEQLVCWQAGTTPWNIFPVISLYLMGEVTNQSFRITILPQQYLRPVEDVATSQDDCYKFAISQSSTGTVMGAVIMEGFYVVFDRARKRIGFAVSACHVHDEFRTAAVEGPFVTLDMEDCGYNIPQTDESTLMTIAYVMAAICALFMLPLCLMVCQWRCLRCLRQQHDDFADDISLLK", "assay": "NVS_ENZ_hBACE: NovaScreen (NVS) Enzymatic Assay for human Beta-secretase (BACE) (AID 2283140);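 also: hits are inhibitors that reduce fluorescent substrate signal versus DMSO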", "how_it_was_run": "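Compounds were first tested in duplicate at 25 uM, then actives in concentration series, against recombinant BACE1 from SF9 cells. Enzyme activity was measured by fluorescence intensity 1 hour after dosing, with DMSO as negative control.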"}, "Caspase-3 (Homo sapiens)": {"target": "Caspase-3 (Homo sapiens) (UniProt P42574)", "sequence (P42574 whole entry, looked up)": "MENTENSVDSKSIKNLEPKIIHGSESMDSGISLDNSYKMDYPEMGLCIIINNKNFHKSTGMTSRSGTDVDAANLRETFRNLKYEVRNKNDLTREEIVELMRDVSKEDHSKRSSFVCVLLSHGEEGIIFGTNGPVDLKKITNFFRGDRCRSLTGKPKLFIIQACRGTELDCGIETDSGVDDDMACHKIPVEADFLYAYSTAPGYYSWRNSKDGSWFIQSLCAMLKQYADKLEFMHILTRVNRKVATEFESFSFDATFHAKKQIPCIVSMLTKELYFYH", "assay": "NVS_ENZ_hCASP3: NovaScreen (NVS) Enzymatic Assay for human Caspase 3 (CASP3) (AID 2283139)", "how_it_was_run": "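Recombinant human caspase-3 from E. coli with a fluorogenic substrate, read by fluorescence 1 h after dosing. Primary screen in duplicate at 25 uM. Actives (for example ≥30% inhibition) rerun as concentration-response up to 50 uM.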"}, "[2]": {"target": "human Caspase 5 (CASP5), CASP5 (gene 838) (UniProt P51878)", "sequence (P51878 whole entry, looked up)": "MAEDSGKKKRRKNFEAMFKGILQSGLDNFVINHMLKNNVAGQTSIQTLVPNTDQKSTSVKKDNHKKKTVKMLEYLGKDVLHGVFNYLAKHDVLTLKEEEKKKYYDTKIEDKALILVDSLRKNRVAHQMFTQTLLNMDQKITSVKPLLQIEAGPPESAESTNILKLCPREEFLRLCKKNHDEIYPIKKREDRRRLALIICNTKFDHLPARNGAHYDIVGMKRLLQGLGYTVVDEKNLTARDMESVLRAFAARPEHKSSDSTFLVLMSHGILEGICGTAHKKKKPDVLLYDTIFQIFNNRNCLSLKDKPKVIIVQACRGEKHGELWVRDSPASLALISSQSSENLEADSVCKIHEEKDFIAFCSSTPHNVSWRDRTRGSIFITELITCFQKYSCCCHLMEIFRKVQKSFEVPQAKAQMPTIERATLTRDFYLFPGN", "assay": "NVS_ENZ_hCASP5: NovaScreen (NVS) Enzymatic Assay for human Caspase 5 (CASP5) (AID 2283137)", "how_it_was_run": "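E. coli-derived enzyme, cell-free, 2 h incubation, fluorescence intensity. 25 uM duplicate single-point; hits → concentration series to 50 uM. DMSO baseline, positive/negative controls on every plate.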"}, "[3]": {"target": "human AKT serine/threonine Kinase 1 (AKT1), AKT1 (gene 207) (UniProt P31749)", "sequence (P31749 whole entry, looked up)": "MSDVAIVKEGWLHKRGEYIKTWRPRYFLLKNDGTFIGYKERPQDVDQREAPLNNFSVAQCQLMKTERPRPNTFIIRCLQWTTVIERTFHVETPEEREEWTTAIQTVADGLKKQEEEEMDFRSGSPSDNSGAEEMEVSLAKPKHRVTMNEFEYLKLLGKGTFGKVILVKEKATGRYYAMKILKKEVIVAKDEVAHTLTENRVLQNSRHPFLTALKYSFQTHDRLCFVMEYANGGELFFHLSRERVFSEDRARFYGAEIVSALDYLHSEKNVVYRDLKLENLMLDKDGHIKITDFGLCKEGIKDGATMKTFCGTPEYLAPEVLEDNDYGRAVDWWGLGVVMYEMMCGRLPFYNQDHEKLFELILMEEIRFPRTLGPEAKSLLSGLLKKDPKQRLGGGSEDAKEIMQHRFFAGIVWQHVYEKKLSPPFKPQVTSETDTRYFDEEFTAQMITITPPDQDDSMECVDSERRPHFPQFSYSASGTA", "assay": "NVS_ENZ_hAKT1: NovaScreen (NVS) Enzymatic Assay for human AKT serine/threonine Kinase 1 (AKT1) (AID 2283138)", "how_it_was_run": "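Recombinant AKT1, specific substrate, cell-free; 1 h; fluorescence intensity/electrophoretic mobility shift. Duplicate single-point 25 uM, then singleton CRC max 50 uM. DMSO = negative control/baseline; signal loss = inhibition.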"}, "[4]": {"target": "human Caspase 8 (CASP8), CASP8 (gene 841) (UniProt Q14790)", "sequence (Q14790 whole entry, looked up)": "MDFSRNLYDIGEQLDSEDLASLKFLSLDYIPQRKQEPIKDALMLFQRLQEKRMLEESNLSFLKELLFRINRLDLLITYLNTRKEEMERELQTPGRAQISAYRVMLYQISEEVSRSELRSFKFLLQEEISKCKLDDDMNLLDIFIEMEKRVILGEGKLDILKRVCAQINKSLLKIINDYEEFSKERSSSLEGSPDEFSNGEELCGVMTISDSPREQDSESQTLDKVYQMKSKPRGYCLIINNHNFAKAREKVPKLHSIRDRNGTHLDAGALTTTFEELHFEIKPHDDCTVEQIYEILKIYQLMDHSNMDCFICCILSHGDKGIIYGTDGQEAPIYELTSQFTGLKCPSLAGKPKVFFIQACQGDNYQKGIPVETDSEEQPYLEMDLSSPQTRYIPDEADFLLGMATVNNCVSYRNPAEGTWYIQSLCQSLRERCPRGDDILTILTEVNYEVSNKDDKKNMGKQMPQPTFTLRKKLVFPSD", "assay": "NVS_ENZ_hCASP8: NovaScreen (NVS) Enzymatic Assay for human Caspase 8 (CASP8) (AID 2283146)", "how_it_was_run": "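E. coli-expressed enzyme was used in a cell-free fluorogenic substrate assay read 1 h after dosing. Loss of signal was scored relative to DMSO, and the primary screen was run in duplicate at 25 uM.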"}, "[5]": {"target": "human Casein Kinase 1-delta (CK1D), CSNK1D (gene 1453) (UniProt P48730)", "sequence (P48730 whole entry, looked up)": "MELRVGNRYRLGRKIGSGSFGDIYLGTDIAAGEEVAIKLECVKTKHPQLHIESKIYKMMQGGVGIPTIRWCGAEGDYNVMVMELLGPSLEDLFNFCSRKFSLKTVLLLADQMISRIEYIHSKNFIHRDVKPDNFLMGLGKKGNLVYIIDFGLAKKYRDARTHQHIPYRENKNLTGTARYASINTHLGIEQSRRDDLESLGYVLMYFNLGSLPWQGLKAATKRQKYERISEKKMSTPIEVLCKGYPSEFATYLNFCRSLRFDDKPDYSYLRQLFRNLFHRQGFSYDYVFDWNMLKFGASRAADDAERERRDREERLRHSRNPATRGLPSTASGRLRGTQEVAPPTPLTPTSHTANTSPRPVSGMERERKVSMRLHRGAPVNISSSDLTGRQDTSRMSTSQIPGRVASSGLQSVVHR", "assay": "NVS_ENZ_hCK1D: NovaScreen (NVS) Enzymatic Assay for human Casein Kinase 1-delta (CK1D) (AID 2283148)", "how_it_was_run": "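Recombinant human CK1-delta, cell-free; fluorescent substrate with electrophoretic mobility-shift separation of product, read 1 h after dosing. Single 25 uM duplicate screen, then concentration-response up to 50 uM; loss of signal vs DMSO.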"}, "rat CYP3A1, gene 25642": {"tested_on": "rat CYP3A1, gene 25642", "assay": "NVS_ADME_rCYP3A1: NovaScreen (NVS) CYP450-related Enzyme Activity (ADME) Assay for rat CYP3A1 (AID 2283126)", "how_it_was_run": "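Cell-free recombinant CYP assay with fluorescent substrate, read 0.5 h after dosing. Screened at 10 uM in duplicate, hits at up to 20 uM in concentration-response; loss of signal versus acetonitrile baseline.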"}, "[6]": {"target": "rat CYP3A2, Cyp3a2 (gene 266682) (UniProt P05183)", "sequence (P05183 whole entry, looked up)": "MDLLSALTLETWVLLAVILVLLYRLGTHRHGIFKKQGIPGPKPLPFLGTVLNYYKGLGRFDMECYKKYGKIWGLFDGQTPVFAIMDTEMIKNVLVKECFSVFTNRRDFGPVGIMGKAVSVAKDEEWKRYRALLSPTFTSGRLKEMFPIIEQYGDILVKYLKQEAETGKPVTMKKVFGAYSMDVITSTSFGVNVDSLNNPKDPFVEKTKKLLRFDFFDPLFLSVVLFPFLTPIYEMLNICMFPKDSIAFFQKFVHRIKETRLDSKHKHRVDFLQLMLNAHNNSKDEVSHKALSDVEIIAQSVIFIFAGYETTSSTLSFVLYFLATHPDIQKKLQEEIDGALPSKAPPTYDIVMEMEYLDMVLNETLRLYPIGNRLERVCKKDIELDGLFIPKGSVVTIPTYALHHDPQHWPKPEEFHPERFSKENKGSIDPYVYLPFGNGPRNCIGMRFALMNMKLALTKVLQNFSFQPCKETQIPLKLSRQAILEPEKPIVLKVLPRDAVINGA", "assay": "NVS_ADME_rCYP3A2: NovaScreen (NVS) CYP450-related Enzyme Activity (ADME) Assay for rat CYP3A2 (AID 2283128)", "method": "NVS_ADME_rCYP3A2 is a biochemical, single-readout assay that uses extracted gene-proteins in a cell-free assay. Measurements were taken 0.5 hour after chemical dosing in a 96-well plate.NVS_ADME_rCYP3A2 is one of one assay component(s) measured or calculated from the NVS_ADME_rCYP3A2 assay. It is designed to make measurements of enzyme activity, a form of enzyme reporter, as detected with fluorescence intensity signals by Fluorescence technology.Data from the assay component NVS_ADME_rCYP3A2 was analyzed into 1 assay endpoint. This assay endpoint, NVS_ADME_rCYP3A2, was analyzed in the positive analysis fitting direction relative to Acetonitrile as the negative control and baseline of activity. Using a type of enzyme reporter, loss-of-signal activity can be used to understand changes in the enzymatic activity as they relate to the gene Cyp3a2. Furthermore, this assay endpoint can be referred to as a primary readout, because this assay has produced multiple assay endpoints where this one serves a enzymatic activity function. To generalize the intended target to other relatable targets, this assay endpoint is annotated to the cyp intended target family, where the subfamily is xenobiotic metabolism. […]"}, "[7]": {"target": "human AKT serine/threonine Kinase 2 (AKT2), AKT2 (gene 208) (UniProt P31751)", "sequence (P31751 whole entry, looked up)": "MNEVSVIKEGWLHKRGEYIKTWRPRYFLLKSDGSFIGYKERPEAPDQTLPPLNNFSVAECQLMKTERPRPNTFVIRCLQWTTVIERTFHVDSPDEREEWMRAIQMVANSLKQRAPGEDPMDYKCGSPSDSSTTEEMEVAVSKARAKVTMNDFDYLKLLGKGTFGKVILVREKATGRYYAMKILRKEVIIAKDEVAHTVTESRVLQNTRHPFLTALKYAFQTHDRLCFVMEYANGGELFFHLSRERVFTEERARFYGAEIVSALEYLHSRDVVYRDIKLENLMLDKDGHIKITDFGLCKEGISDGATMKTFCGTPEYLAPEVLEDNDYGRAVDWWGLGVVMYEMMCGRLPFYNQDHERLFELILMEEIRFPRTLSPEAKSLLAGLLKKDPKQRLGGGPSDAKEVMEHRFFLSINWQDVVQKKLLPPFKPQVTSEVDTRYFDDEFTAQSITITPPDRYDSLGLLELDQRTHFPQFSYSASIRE", "assay": "NVS_ENZ_hAKT2: NovaScreen (NVS) Enzymatic Assay for human AKT serine/threonine Kinase 2 (AKT2) (AID 2283141)", "how_it_was_run": "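Cell-free fluorescence/electrophoretic mobility shift readout of recombinant human AKT2 activity, 1 h after chemical dosing. Duplicate primary screen at 25 uM, then singleton concentration-response up to 50 uM; loss of signal versus DMSO baseline.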"}, "CDK2 (gene 1017)": {"target": "CDK2 (gene 1017) (UniProt P24941)", "assay": "NVS_ENZ_hCDK2: NovaScreen (NVS) Enzymatic Assay for human Cyclin-Cependent Kinase 2 (CDK2) (AID 2283144)", "method": "NVS_ENZ_hCDK2 is a biochemical, single-readout assay that uses extracted gene-proteins in a cell-free assay. Measurements were taken 1 hour after chemical dosing in a 384-well plate.NVS_ENZ_hCDK2 is one of one assay component(s) measured or calculated from the NVS_ENZ_hCDK2 assay. It is designed to make measurements of enzyme activity, a form of enzyme reporter, as detected with fluorescence intensity signals by Fluorescence and electrophoretic mobility shift technology.Data from the assay component NVS_ENZ_hCDK2 was analyzed into 1 assay endpoint. This assay endpoint, NVS_ENZ_hCDK2, was analyzed in the positive analysis fitting direction relative to DMSO as the negative control and baseline of activity. Using a type of enzyme reporter, loss-of-signal activity can be used to understand changes in the enzymatic activity as they relate to the gene CDK2. Furthermore, this assay endpoint can be referred to as a primary readout, because this assay has produced multiple assay endpoints where this one serves a enzymatic activity function. To generalize the intended target to other relatable targets, this assay endpoint is annotated to the kinase intended target family, where the subfamily is serine/threonine kinase. […]"}}, "note": "“And” between values parts separate entries of the source, which are not always exact repeats. Equal entries are not always repeated. Results filed as inconclusive are left out. The source holds several records for some structures; these can differ, active in one and inactive in another. The source made the active and inactive calls. The calls were made as follows: active = hit-call score of the fitted dose curve at least 0.9, where 1 is the maximum; inconclusive = response in the unintended direction; inactive = score below 0.9.", "data": [{"smiles": "CC(=O)CCC=C(C)CCC=C(C)C", "values": [{"measurement": "outcome", "setting": "[1]", "result": "inactive"}]}, {"smiles": "CCCCOCCOCCO", "values": [{"measurement": "outcome", "setting": "Caspase-3 (Homo sapiens)", "result": "inactive"}]}, {"smiles": "Nc1ccc(N)c([N+](=O)[O-])c1", "values": [{"measurement": "AC50", "setting": "[2]", "result": "8.68 µM (active) and 13.7 µM (active)"}]}, {"smiles": "CC1=CC(C)C(C=O)C(C)C1", "note": "(stereo not drawn) (tested in a mixture with another compound)", "values": [{"measurement": "outcome", "setting": "[1]", "result": "inactive"}]}, {"smiles": "O=C(c1ccc(OCCN2CCCCC2)cc1)c1c(-c2ccc(O)cc2)sc2cc(O)ccc12", "values": [{"measurement": "outcome", "setting": "[3]", "result": "inactive"}, {"measurement": "AC50", "setting": "[1]", "result": "15.3 µM (active)"}, {"measurement": "outcome", "setting": "[4]", "result": "inactive"}, {"measurement": "outcome", "setting": "[5]", "result": "inactive"}]}, {"smiles": "C[C@]12CC[C@@H]3c4ccc(O)cc4CC[C@H]3[C@@H]1CC[C@@H]2O", "values": [{"measurement": "outcome", "setting": "rat CYP3A1, gene 25642", "result": "inactive"}, {"measurement": "AC50", "setting": "[6]", "result": "1.48 µM (active)"}, {"measurement": "outcome", "setting": "[7]", "result": "inactive"}]}, {"smiles": "C=C(C)C(N)=O", "values": [{"measurement": "outcome", "setting": "[3]", "result": "inactive"}]}, {"smiles": "O=[N+]([O-])c1cc(N(CCO)CCO)ccc1NCCO", "values": [{"measurement": "AC50", "setting": "[2]", "result": "8.66 µM (active)"}]}, {"smiles": "C#C[C@]1(O)CC[C@H]2[C@@H]3CCc4cc(O)ccc4[C@H]3CC[C@@]21C", "values": [{"measurement": "AC50", "setting": "rat CYP3A1, gene 25642", "result": "2.51 µM (active) and 3.73 µM (active) and 1.4 µM (active)"}, {"measurement": "AC50", "setting": "[6]", "result": "1.2 µM (active) and 2.59 µM (active) and 1.12 µM (active)"}, {"measurement": "outcome", "setting": "[3]", "result": "inactive"}]}, {"smiles": "CC/C(=C(\\c1ccccc1)c1ccc(OCCN(C)C)cc1)c1ccccc1", "values": [{"measurement": "AC50", "setting": "[3]", "result": "33.4 µM (active)"}, {"measurement": "outcome", "setting": "[3]", "result": "inactive"}, {"measurement": "outcome", "setting": "[1]", "result": "inactive"}, {"measurement": "outcome", "setting": "[7]", "result": "inactive"}, {"measurement": "outcome", "setting": "CDK2 (gene 1017)", "result": "inactive"}, {"measurement": "outcome", "setting": "[5]", "result": "inactive"}]}, {"smiles": "O=C1OC2(c3ccc(O)cc3Oc3cc(O)ccc32)c2ccccc21", "values": [{"measurement": "AC50", "setting": "[1]", "result": "7.41 µM (active)"}]}]}
